USP17 inh: blocks human USP17 ubiquitin-rhodamine cleavage | AID 1645855 | 47,000 compounds, 6.5% hits | purified USP17, Ub-rhodamine cleavage fluorescence, 3 h | inhibition, % at 50 µM | A8MUK1
USP28 block: inhibitors of human USP28 deubiquitinase | inhibition, % at 25 µM | Q96RU2 | purified USP28, Ub-rhodamine cleavage fluorescence, 30 min | 47,000 compounds, 3% hits
USP30 inh: human USP30 deubiquitinase inhibition; Q70CQ3; purified USP30, Ub-rhodamine cleavage fluorescence; inhibition, % at 25 µM; 47,000 compounds, 5.3% hits; AID 1645860
Target sequence (Q70CQ3 whole entry, looked up): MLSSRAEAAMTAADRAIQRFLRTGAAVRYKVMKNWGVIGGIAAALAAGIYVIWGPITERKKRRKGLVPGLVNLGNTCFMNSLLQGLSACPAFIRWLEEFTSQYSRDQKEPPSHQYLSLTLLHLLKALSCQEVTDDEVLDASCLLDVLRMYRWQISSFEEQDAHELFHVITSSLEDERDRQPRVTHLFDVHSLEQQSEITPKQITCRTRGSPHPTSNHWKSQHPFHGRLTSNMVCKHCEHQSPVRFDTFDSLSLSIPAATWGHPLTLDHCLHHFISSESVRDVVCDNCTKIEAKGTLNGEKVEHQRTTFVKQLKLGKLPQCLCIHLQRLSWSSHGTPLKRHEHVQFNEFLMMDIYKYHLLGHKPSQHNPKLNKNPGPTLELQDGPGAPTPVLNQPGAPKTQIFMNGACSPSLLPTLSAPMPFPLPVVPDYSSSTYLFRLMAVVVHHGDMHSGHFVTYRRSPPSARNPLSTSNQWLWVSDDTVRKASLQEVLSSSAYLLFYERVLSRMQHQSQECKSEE
OTUD3 inh: inhibitors of human OTUD3 deubiquitinase. Q5T2D3. purified OTUD3, Ub-rhodamine fluorescence, 2 h. inhibition, % at 25 µM. 47,000 compounds, 0.7% hits. AID 1645858
* hit, by the source's call; i = inactive; / = no result shown. Shown are actives, neighbours in structure and some others; about 12% of the full set was active somewhere. Cut-off read from the data, not from the text of the source: active = inhibition above about 30%; inactive = the rest.

SMILES	USP17 inh	USP28 block	USP30 inh	OTUD3 inh
Cc1ccc(Cn2c(SCc3ccccc3C#N)nc3ccccc3c2=O)cc1	/	-84	-275	-60
C[C@@H]1CO[C@@H]2C3=C(C(=O)C=CC3=O)[C@H]3OC(=O)[C@@H]4CCC5[C@@H]1CCC52C34 (stereo partly drawn)	80*	62*	59*	59*
CC(=O)NC(Cc1ccccc1)C(=O)NC1CCN(C(=O)C2CCCCC2)CC1 (stereo not drawn)	-2	-4	-7	-2
CCn1c(C2CCN(C(=O)c3ccc(F)cc3)C2)nc2cccnc21 (stereo not drawn)	-40	-28	-71	-23
CCn1c(=O)c(C(=O)Nc2cccc(F)c2)nc2ccccc21	-18	0	4	-13
N#Cc1ccc(OCC(=O)NC(Cc2ccccc2)c2nc3ccccc3[nH]2)cc1 (stereo not drawn)	12	3	9	1
Cc1sc(NC(=O)CN2CCCC2)nc1-c1ccc2c(c1)CCN2S(=O)(=O)c1ccccc1	39*	3	-16	-8
Cc1ccc(S(=O)(=O)Nc2cccc(-c3nc4cccnc4s3)c2)cc1C	29	17	47*	9
O=C(C1CCCC1)N1CCC(c2nc3c(nnn3Cc3c(Cl)cccc3Cl)c(=O)[nH]2)CC1	12	27	44*	14
Cc1ccccc1C(=O)Nc1cccc(SC(C(=O)Nc2ccc(O)c(C(=O)O)c2)c2ccccc2)c1 (stereo not drawn)	28	15	38*	11
Cc1ccc(Cn2nc(C)c(C(=O)N3CCN(CCO)CC3)c2Cl)cc1	-15	-10	-36	-13
Cn1c(=O)[nH]c2cc(-c3noc(C4CC(=O)N(c5ccccc5)C4)n3)ccc21 (stereo not drawn)	32*	-9	-11	-3
COc1ccc(Cl)cc1C(=O)Nc1cc(C)cc(C)n1	46*	-15	9	-9
Cc1ccc(NC(=O)Cn2nc3ccc(C(=O)NCc4ccccc4)cn3c2=O)cc1F	72*	-2	-14	2
O=C(c1nnn(Cc2ccc(Cl)cc2)c1-n1cccc1)N1CCCC1	26	76*	14	16
COc1ccccc1N1CCN(C(=O)c2ccc3c(c2)N(Cc2cc(C)ccc2C)C(=O)c2ccccc2S3=O)CC1 (stereo not drawn)	20	18	51*	12
COc1ccc(OC)c(/C=C(/C#N)c2nc(-c3ccc4c(c3)OCO4)cs2)c1	-146	-217	i	-182
O=C(Cc1ccccc1F)NCCC(c1ccccc1)c1ccccc1	11	5	6	1
Cc1ccc(-c2n[nH]n3c2nc(=O)c2ccc(C(=O)NC4CCC(C)CC4)cc23)cc1 (stereo not drawn)	-4	-12	-12	-5
Cc1nc(COCC2CN(C(=O)C3CC3)Cc3ccnn3C2)cs1 (stereo not drawn)	-7	2	6	7
c1ccc2c(-c3nnc(C4CC4)o3)nnc(NCCCN3CCCC3)c2c1	40*	-7	-44	-11
COc1cc(N)c(Cl)cc1C(=O)OCC(=O)N1CCCC1	11	5	6	11
O=C(CC1SC(=O)NC1=O)Nc1cccc(C(F)(F)F)c1 (stereo not drawn)	-9	-18	-50	-16
O=C(NCCn1cc(SCC(=O)N2CCOCC2)c2ccccc21)c1ccc(Cl)cc1Cl	-4	-1	4	2
O=S(=O)(NCCc1nc(-c2ccc(Cl)cc2)no1)c1ccc(F)cc1	26	18	39*	27
SMILES	USP17 inh	USP28 block	USP30 inh	OTUD3 inh
COc1ccc(-c2ocnc2C(=O)NCc2ccc(F)cc2)cc1OC	3	14	-10	1
COc1cc2c(cc1OC)-c1cc(N(C(C)=O)c3ccc4c5c(cccc35)CC4)nc(=O)n1CC2	38*	-16	-96	-25
O=C(NCc1ccc(Cl)cc1)c1ccc(N2CCCS2(=O)=O)cc1	64*	45*	17	8
COc1cc(C(=O)OCC(=O)N2CCC(Cc3ccccc3)CC2)c([N+](=O)[O-])cc1OC	-4	21	44*	18
O=C(CC1SC(N2CCOCC2)=NC1=O)Nc1cccc([N+](=O)[O-])c1 (stereo not drawn)	15	1	31*	16
O=C(Nc1cccc(Cl)c1)c1cc(-c2cccnc2)n[nH]1	83*	55*	47*	1
Cc1nc(N2CCN(c3ccc(Cl)cc3)CC2)c2oc3ccccc3c2n1	25	5	23	21
Cc1ccccc1C(=O)Nc1ccc2c(c1)Sc1ncccc1C(=O)N2C	5	-7	-51	-8
Cc1ccc(NC(=O)c2cc(=O)n(C)c3c2c(=O)n(C)c(=O)n3C)cc1F	6	0	0	7
Cc1nc(C(=O)NCc2cccc([C@@H]3NC(=O)N[C@H]4OCCC[C@H]43)c2)co1	8	18	11	8
COc1cc(NC(=O)c2cc(-c3ccncc3)n(-c3ccc(F)cc3)n2)cc(OC)c1	10	71*	14	-4
Cc1ccccc1CNC(=O)c1ccc(Cc2c(C)noc2C)o1	-11	-3	4	-11
O=C(COc1ccc(N2CC(C(=O)NCc3ccc4c(c3)OCO4)CC2=O)cc1)Nc1ccc(F)cc1 (stereo not drawn)	57*	8	57*	4
CCOC(=O)c1c(C)nn(-c2ccc(NC(=O)/C=C\C(=O)O)cn2)c1C	9	2	2	14
CC(=O)c1ccc(S(=O)(=O)Nc2ccc(C(=O)O)cc2)cc1	-29	-2	-95	-5
Cc1nc2ccccc2n1CC(=O)OCc1cccc(Cl)c1	8	0	-4	-7
O=C(CCCCCn1c(=O)[nH]c2ccccc2c1=O)Nc1ccccc1Br	16	3	35*	21
COc1ccc(CCNC(=O)Cn2c(=O)n(CCCCC(=O)NCc3ccc4c(c3)OCO4)c(=O)c3ccccc32)cc1OC	28	0	22	0
Cc1c(NC(=O)/C=C/c2cccc(Cl)c2Cl)cccc1-n1cnnn1	25	0	43*	-4
CCc1cc2c(NCc3ccc(F)cc3)ncnc2s1	32*	13	27	7
O=c1c2c(ccn1Cc1ccccc1F)ccn2Cc1cccnc1	-17	/	/	0
COc1ccc(C(=O)NCCS(=O)(=O)N2CCN(c3ccccc3)CC2)cc1	40*	4	-6	-5
COc1ccc(S(=O)(=O)c2c(C)c(C)n(C(C)C)c2NC(=O)c2ccccc2F)cc1	31*	0	-13	-10
Cc1nc(-c2cc(C)[nH]n2)cc(C2CCN(C(=O)C(C)(C)C)CC2)n1	-14	-7	-1	-115
O=C(c1ccoc1)N1C[C@H](OCC2CCOCC2)[C@H]2COC[C@H]21	-4	-5	-27	0
O=C(Cn1cnc2cc([N+](=O)[O-])ccc2c1=O)Nc1ccc2c(c1)OCCO2	-3	14	-26	-13

Bioassay records (PubChem)
